This is an account of results in PubChem BioAssay AID2061324 (National Center for Advancing Translational Sciences (NCATS), 2025).

Inconclusive results are not listed. The source made the active and inactive calls. Calls follow the shape of the dose curve; as a rule, active = well fitted inhibition curve with a large enough effect; inconclusive = small, poorly fitted or top-dose-only effect; inactive = flat fitted curve, though single readings scatter. Square brackets hold non-standard residues; d marks the D form. Peptide text beside a SMILES is read from it. Dolaproine = CO[C@@H]([C@@H]1CCCN1)[C@@H](C)C(=O)O; Dil = CC[C@H](C)[C@H](NC)[C@@H](CC(=O)O)OC; NMeV = CN[C@H](C(=O)O)C(C)C

The nature of the experiment: Identification of antibody-drug conjugate (ADC) payloads which are substrates of ATP-binding cassette drug efflux transporters: ABCG2-HEK293-pcDNA cell line. Particulars: ABCG2-HEK293 transfected cells viability, CellTiter-Glo, 48 h. The source says: Antibody-drug conjugates (ADCs) feature an antibody recognizing a specific protein joined to a potent toxic payload. Numerous antibody-drug conjugates have received FDA approval; however, clinical resistance arises. Resistance mechanisms include decreased expression or mutation of the antibody target, impaired payload release, or increased expression of ATP-binding cassette (ABC) efflux transporters associated with multidrug resistance. We therefore sought to characterize the interaction of ABC multidrug transporters with ADC payloads. We performed a high-throughput screen with 27 common ADC payloads using cells lines expressing ABC transporters P-glycoprotein (P-gp, encoded by ABCB1) or ABCG2 (encoded by ABCG2). Confirmatory assays were also performed using cells transfected to express P-gp, ABCG2, or MRP1 (encoded by ABCC1). Several commonly used ADC payloads were substrates of P-gp, including calicheamicin gamma1, monomethyl auristatin E, DM1, and DM4. All the pyrrolobenzodiazepines tested - SJG136, SGD-1882, SG2057, and SG3199 - were substrates of P-gp, ABCG2, and MRP1. […] These findings highlight the risk of transporter-mediated resistance with certain ADC payloads and underscore the importance of selecting payloads that evade ABC transporter recognition in future ADC development.
HEK-293 cells were transfected with empty vector (pcDNA) or vector containing the human ABCB1 (MDR-19), ABCG2 (R-5), or ABCC1 gene (MRP1) and were maintained in EMEM with 2 mg/mL G418 added to maintain transporter expression. The HeLa derivative KB-3-1 and the P-gp overexpressing KB-8-5-11 subline were maintained in DMEM; KB-8-5-11 additionally received 100 ng/mL colchicine. H460 parental cells were obtained from the Division of Cancer Treatment and Diagnosis Tumor Repository, National Cancer Institute at Frederick, MD and were cultured in RPMI. The ABCG2 expressing subline H460 MX20 was generated by selecting H460 cells in 20 nM mitoxantrone. Media in all cases was supplemented with 10% FBS and 1% penicillin-streptomycin. We explored 27 common ADC payloads, in two orthogonal, paired cell line sets-a drug selected and transfected set for each transporter--to identify substrates of the ABC transporters P-gp and ABCG2. Compounds were sourced from Levena Biopharma (San Diego, CA), Selleck Chem (Houston, TX), ChemieTek (Indianapolis, IN), or Microsource Discovery Systems (Gaylordsville, CT). Screening was performed as previously described. Briefly, cells were plated at a density of 500 cells/well in 1536 well plates with compounds added using a 1536-head pin tool (Kalypsys, San Diego CA). Cells were incubated with cytotoxic drugs and processed with CellTiter Glo reagent (Promega, Madison, WI) to determine viability after 48 hours. P-gp substrates were identified by comparing compound activity between paired sets of low-expressing (sensitive) and over-expressing (resistant) cell lines.
Regarding `CN(C)CCOc1ccc2[nH]c(C(=O)N3C[C@@H](CCl)c4c3cc(O)c3ccccc43)cc2c1`, the Potency is 0.8 nM (active). For `COC(=O)c1cc2c3c(cc(O)c2[nH]1)N(C(=O)c1cc2cc(OC)c(OC)c(OC)c2[nH]1)CC3CCl` (stereo unspecified) the value was 3.4 nM (active). Turning to `CCN(C(C)=O)[C@H]1CO[C@@H](O[C@H]2[C@H](O[C@H]3C#C/C=C\C#C[C@]4(O)CC(=O)C(NC(=O)OC)=C3/C4=C\CSSSC)O[C@H](C)[C@@H](NO[C@H]3C[C@H](O)[C@H](SC(=O)c4c(C)c(I)c(O[C@@H]5O[C@@H](C)[C@H](O)[C@@H](OC)[C@H]5O)c(OC)c4OC)[C@@H](C)O3)[C@@H]2O)C[C@@H]1OC`, the Potency is 2.7 nM (active). On to `Cc1nc(Nc2ncc(C(=O)Nc3c(C)cccc3Cl)s2)cc(N2CCN(CCO)CC2)n1`, for which the Potency is 4750 nM (active). With `CCN[C@H]1CO[C@@H](O[C@H]2[C@H](O[C@H]3C#C/C=C\C#C[C@]4(O)CC(=O)C(NC(=O)OC)=C3/C4=C\CSSSC)O[C@H](C)[C@@H](NO[C@H]3C[C@H](O)[C@H](SC(=O)c4c(C)c(I)c(O[C@@H]5O[C@@H](C)[C@H](O)[C@@H](OC)[C@H]5O)c(OC)c4OC)[C@@H](C)O3)[C@@H]2O)C[C@@H]1OC`, the Potency was 1.1 nM (active). With `CC[C@]1(O)CC2CN(CCc3c([nH]c4ccccc34)[C@@](C(=O)OC)(c3cc4c(cc3OC)N(C)[C@H]3[C@@](O)(C(=O)OC)[C@H](OC(C)=O)[C@]5(CC)C=CCN6CC[C@]43[C@@H]65)C2)C1` (stereo partly specified), the Potency was 300 nM (active).

For the compound `CC[C@H](C)[C@@H]([C@@H](CC(=O)N1CCC[C@H]1[C@H](OC)[C@@H](C)C(=O)N[C@@H](Cc1ccccc1)C(=O)O)OC)N(C)C(=O)[C@@H](NC(=O)[C@@H](NC)C(C)C)C(C)C` (H-[NMeV]V[Dil][Dolaproine]F-OH), the Potency is 3360 nM (active). With `COc1cc2cc(c1Cl)N(C)C(=O)C[C@H](O)[C@]1(C)O[C@H]1[C@H](C)C1C[C@@](O)(NC(=O)O1)[C@H](OC)/C=C/C=C(\C)C2` the figure was 4750 nM (active). With `COc1cccc2c1C(=O)c1c(O)c3c(c(O)c1C2=O)C[C@@](O)(C(=O)CO)C[C@@H]3O[C@H]1C[C@H]2[C@H](O[C@@H]3[C@@H](OC)OCCN32)[C@H](C)O1`, the Potency was 0.2 nM (active).

On to `CC[C@H](C)[C@@H]([C@H](N)CC(=O)N1CCC[C@H]1[C@H](OC)[C@@H](C)C(=O)N[C@@H](Cc1ccccc1)c1nccs1)N(C)C(=O)[C@@H](NC(=O)[C@H](C(C)C)N(C)C)C(C)C`, for which the Potency is 6 nM (active). On to `CC(C)(C)OC(=O)Nc1ccc2[nH]c(C(=O)N3C[C@@H](CCl)c4c3cc(O)c3ccccc43)cc2c1`, for which the Potency is 16.9 nM (active).
